Results taken from ChEMBL document CHEMBL4513216, “Probing the Open Global Health Chemical Diversity Library for Multistage-Active Starting Points for Next-Generation Antimalarials” (ACS Infect Dis, 2020).
About 8,600 (12%) of roughly 69,000 compounds showed an effect of 50% or more. Shown is part of a subset that was picked to be rich in strong results.

System: Plasmodium berghei
Experiment: Screen against P. berghei liver stage (PbLuc), transformed with Luciferase, at 10uM
Assay type: functional, HepG2
Details: tested at 10 uM

| SMILES | INHIBITION |
| --- | --- |
| Cc1ccc(OCCN(C)Cc2nccn2C)c(C)c1 | 55% |
| Cc1ccc(C)c(C(=O)N2CCOC(CCN(C)C)C2)c1 (configuration not stated) | 37.6% |
| Cc1cnn(CC2CCCCN2C(=O)Cc2ccc(C#N)cc2)c1 (configuration not stated) | 2.97% |
| O=C(N1CCCCC1)N1CCN(CC(O)c2ccccc2)CC1 (configuration not stated) | 56.4% |
| CN(Cc1ccco1)Cc1ccccc1CNC(=O)c1ccncc1 | -4.86% |
| CCc1nnc(Nc2cccc(C3CCN(C(=O)CN(C)C)CC3)n2)s1 | 22% |
| Cc1ccc(CN2CCN(c3ncccc3C(N)=O)CC2CCO)cc1 (configuration not stated) | 36.5% |
| CN(C)CCOCC1CN(C(=O)c2cccn2C)Cc2ccnn2C1 (configuration not stated) | -7.59% |
| CCn1c(C)nnc1CN(C)C1CCN(Cc2cnc(C)cn2)C1 (configuration not stated) | -7.48% |
| CC(Cn1cccn1)NC(=O)NCc1ccoc1 (configuration not stated) | 15.6% |
| CC(=O)N1CCC2(CC1)CN(C(=O)[C@@H]1CSCN1)c1ccc(Cl)cc12 | 30.5% |
| Cc1ccc(NC(=O)Cn2ncc(SCC(N)=O)c(Cl)c2=O)cc1 | 30.5% |
| CC(C)(C)c1nc(CN(Cc2ccccc2F)C2CCCCC2)no1 | 35.3% |
| O=C(c1csc(-c2ccc(C(F)(F)F)cc2)n1)N1CCCNCC1 | 62.1% |
| COc1ncccc1CN1C[C@@H]2CN(c3ncccn3)C[C@@H]2C1 | 47.4% |
| CCNC(=O)N(C)C(c1ccccc1)c1ccccn1 (configuration not stated) | -16% |
| CC(NCc1cnc(C2CCC2)s1)c1cccc(-n2ccnc2)c1 (configuration not stated) | 29.7% |
| N#Cc1ccc(OCCN2CCn3c(nnc3C3CC3)C2)cc1 | 11.2% |
| Cc1nc(C)c(C(C)NCc2c(C)nn(C)c2N(C)C)s1 (configuration not stated) | -15.1% |
| O=C(CNc1cc(F)ccc1OCC1CCCO1)N1CCOCC1 (configuration not stated) | 19.5% |
| CC(=O)N1CCCC(C(=O)N2CCN(c3cnn(C)c(=O)c3)CC2)C1 (configuration not stated) | 16.6% |
| CCOCC1CN(Cc2ccc(F)cc2)Cc2nn(C)cc21 (configuration not stated) | 41.6% |
| Cn1nc(C(=O)N2CCCCC2c2nc3cc(F)ccc3[nH]2)ccc1=O (configuration not stated) | 11.8% |

| SMILES | INHIBITION |
| --- | --- |
| CN(Cc1ccc2c(c1)OCCO2)Cc1nnnn1-c1ccccc1 | 51.2% |
| O=C(NCc1cc[nH]n1)N1CCN(c2ccccc2Cl)CC1 | 39.2% |
| COCCCN1CCN(C(=O)C(c2cccc(F)c2)N(C)C)CC1 (configuration not stated) | 50.1% |
| COc1ccc(C[C@H]2CN(C(=O)c3ccncc3)CC[C@@H]2OC)cc1 | 34.1% |
| Cn1ccnc1SCCNC1CCN(c2nc3ccccc3s2)CC1 | 34.1% |
| CC(C)c1csc(C2CCCN(C(=O)c3ccc(=O)n(C)c3)C2)n1 (configuration not stated) | 52.6% |
| CCc1nc(CC(=O)N2CCn3c(CC)nnc3C2)cs1 | -12.33% |
| CCCS(=O)(=O)N1CCN(CCCO)CC1 | 11.5% |
| O=C(CN1CCN(C(=O)c2ccccc2)CC1)Nc1ccc(Br)cn1 | 47.3% |
| COCCO[C@H]1CCN(c2cc(OC)ncn2)[C@H]1Cc1cccnc1 | 82.8% |
| Cc1cccc(NC(=O)C2CCCN2C(=O)c2ccco2)c1C (configuration not stated) | 72.5% |
| COCCCN1C(=O)CC[C@H]2CN(Cc3ccc4occc4c3)CC[C@H]21 | 16.1% |
| COc1cccc(CN(C)C(=O)CN2CC(n3nc(C)cc3C)C2)c1 | 53.7% |
| COc1ccc(-n2cccn2)c(CN2CCOCC(CN(C)C)C2)c1 (configuration not stated) | 15.2% |
| c1ccc(COc2ccccc2CNC2CCc3ncnn3C2)cc1 (configuration not stated) | 26.9% |
| O=C(NCC1(O)COCCN(Cc2ccc(O)cc2)C1)c1cnccn1 (configuration not stated) | -42.9% |
| O=C(O)c1cc(C=Cc2ccc3ccccc3c2)ncn1 | -57% |
| COCCN1C(=O)C[C@H]2[C@H]1CCN2Cc1ccc(OC)cc1 | 16.5% |
| COC(CNC(=O)C1CC1)c1ccc(C)s1 (configuration not stated) | 20.4% |
| CCc1ncnc2c1CCN(Cc1ccc(OC)cc1)CC2 | 26.7% |
| CSc1ccc(C(=O)C2CCCN(C(=O)CCCn3cncn3)C2)cc1 (configuration not stated) | 22.2% |
| Cc1ccc(CNC(=O)Nc2nncs2)cn1 | 27.4% |
| CC(=O)NCCNC(=O)CN1CCOC(Cn2cc(C)cn2)C1 (configuration not stated) | 25.6% |

| SMILES | INHIBITION |
| --- | --- |
| CCN1CC2(CCC1=O)CCN(Cc1cccc(C#N)c1)CC2 | 33.4% |
| CC(C)c1nc(CN2CCN(C(=O)CN3CCOCC3)CC2)no1 | 13.3% |
| CCOC1COC2(CCN(c3cccc(C)n3)CC2)C1 (configuration not stated) | 16.6% |
| Cc1cc(C(=O)NC2(c3ccc(Br)cc3)CC2)n(C)n1 | 47% |
| O=C1C[C@H]2[C@@H](CCN2C(=O)c2ccoc2)N1CCN1CCOCC1 | -6.23% |
| Cc1cccc(CNCc2ccc(NC(=O)NC(C)C)cc2)c1 | 47.1% |
| Cc1nccn1-c1cc(CNC(=O)CC2CCCO2)ccn1 (configuration not stated) | 30.6% |
| Cc1ncsc1-c1cc(C(=O)NCCO)ccn1 | 42.6% |
| Cc1cc(OCC(=O)NCc2ccc(F)cc2)nnc1C | -3.08% |
| O=C(Cc1ccc(Cl)cc1)N[C@@H]1CCC[C@@H](O)[C@@H]1O | 14.21% |
| CCCc1ncc(CNC2(c3ccc(Cl)cc3)CC2)cn1 | 44.8% |
| CCOC(=O)CN1CCC(NC(=O)OC(C)(C)C)CC1 | 32.3% |
| Cc1cc(CCC(N)=O)cc(C2CCCN2Cc2cnc(C)nc2)n1 (configuration not stated) | 52% |
| Cc1ccn(CCC(=O)NCc2ccc(C)o2)n1 | 27.5% |
| O=C1NCC[C@]12CN(CC1CCOCC1)C[C@H]2c1ccccc1 | 29.5% |
| CC(NC(=O)NCC(C)(C)C(N)=O)c1nc(-c2ccccc2)cs1 (configuration not stated) | 28.6% |
| CCOC(=O)N1CCN(c2nc(NC3CC3)c3ccccc3n2)CC1 | 52.3% |
| CCN1CCCC(O)(CN(C)Cc2ccccc2F)C1 (configuration not stated) | 8.46% |
| Cc1nncn1CCNC(=O)C(C)(C)c1cccc(C(F)(F)F)c1 | -0.758% |
| COCCN1CCO[C@H]2CCN(C(=O)c3ccnnc3)CC[C@@H]21 | 55.6% |
| COc1cccc(OC2CN(C(=O)c3c(C)noc3C)C2)c1 | -57.7% |
| Cn1ncc2c(=O)[nH]c(CN3CCCC3c3ccccc3Cl)nc21 (configuration not stated) | -19.6% |
| Cc1cc(C)c(CNc2ncnc3ccccc23)c(=O)[nH]1 | 14.7% |

| SMILES | INHIBITION |
| --- | --- |
| COc1ccc(-c2nnc([C@H]3CCN(C4CCC4)C3)o2)cc1 | 57.8% |
| O=C(CN1CC(c2nc(Cc3ccccc3)no2)C1)NCC1CCCO1 (configuration not stated) | 2.55% |
| Cn1cccc1C(=O)N1CCN(Cc2ccncc2)c2ncccc2C1 | -33% |
| Cc1csc(CCNCc2cnc3c(c2)c(C)nn3C)n1 | -14.8% |
| Cc1ccc(N2CC[C@H]3O[C@@H](C(=O)N4CCCCO4)CC[C@H]32)nn1 | 3.69% |
| Cc1nn(C)cc1-c1cc(C(=O)N2CCc3ncc(Cl)cc3C2)no1 | 38.65% |
| Nc1cc(N2CCCC(COc3ccc(F)cc3)C2)nc(N)n1 (configuration not stated) | 79.5% |
| CC(C)Cc1cc(NC(=O)c2ccncc2)n(C)n1 | 48.4% |
| O=C(c1ccncc1)N1CCCC(c2ncncc2-c2ccncc2)C1 (configuration not stated) | 12.3% |
| N#Cc1ccc(OC2CCN(C(=O)c3ccc(Br)o3)CC2)nc1 | -0.532% |
| Cc1ccc(S(=O)(=O)NC[C@H]2OC[C@@H](NCc3ccccn3)[C@@H]2O)cc1 | 38.9% |
| CN1CCOC(CNCc2csc(C3CCCC3)n2)C1 (configuration not stated) | 45.1% |
| Cc1ccnc(NCCNC(=O)c2ccccc2NCC(=O)O)c1 | 11.6% |
| COCCc1noc(CN2CCCC2Cn2nc(C)cc2C)n1 (configuration not stated) | 1.75% |
| Cn1cc(N2CC3(CCN(Cc4cccs4)CC3)OCC2=O)cn1 | -34.9% |
| CCN1C[C@H]2CCN(C(=O)Nc3ccccc3C)CC[C@H]2S1(=O)=O | 50.6% |
| Cc1nn(C)cc1C(=O)N1CCCC(c2nccn2CC2CCC2)C1 (configuration not stated) | 14.1% |
| Cc1ncc(C(=O)NCCNc2ncccc2C#N)s1 | -0.113% |
| CCc1nn2c(=N)c(C#N)n[nH]c2c1-c1ccc(OC)cc1 | 22.9% |
| Cc1ncc(C(=O)N2CC[C@@]3(O)CCN(C(=O)N(C)C)C[C@H]3C2)cn1 | 37.8% |
| c1cncc(CN2Cc3nccn3CC(Cn3cccn3)C2)c1 (configuration not stated) | 30.3% |
| CC(C)OCc1noc(C2CC=CC2)n1 | -20% |
| CS(=O)(=O)c1ccc(-c2nc(C(=O)N3CCCC3)n3ccccc23)cc1 | -42.9% |

| SMILES | INHIBITION |
| --- | --- |
| CC(=O)c1ccc(NC(=O)c2ccc3c(c2)C2(CCCCC2)CN3)cc1 | 64.7% |
| Cc1ccc(N2CCCC(NCc3ccc4c(c3)OCCO4)C2)nn1 (configuration not stated) | -19.4% |
| O=C(c1cncc(NCC2COc3ccccc3C2)n1)N1CCCC1 (configuration not stated) | 33.7% |
| COCCN1CCC(c2nc3c([nH]2)CCCNC3=O)CC1 | 44% |
| CCc1cnc(N2CCC3(CCN(Cc4cccc(C)c4)C3=O)C2)nc1 (configuration not stated) | 60.5% |
| Cc1csc(CNC(=O)N(C)Cc2cnn(C)c2)n1 | 54.4% |
| O=C(NC1CC2(CCN(CCO)CC2)Oc2ccccc21)c1csnn1 (configuration not stated) | 34.9% |
| Cc1cccc(C2(C(=O)NS(=O)(=O)c3cnn(C)c3)CCCC2)c1 | 53.5% |
| Cc1ccc(-c2ncc(C(=O)NCCNC(=O)C(C)C)s2)c(C)c1 | -10.9% |
| Cc1ccc(C(=O)N2CC[C@@H](N(C)C)[C@@H]2Cc2cnn(C)c2)cn1 | 15.9% |
| O=C(NCC(O)c1ccccc1)Nc1cccs1 (configuration not stated) | -39.3% |
| O=C(NCCNc1ccc(C(F)(F)F)cn1)c1ccc(Cl)cc1F | 29.4% |
| CCOc1ccc2[nH]c(=O)c(CN3CCN(S(N)(=O)=O)CC3)cc2c1 | 94.3% |
| CCc1nnc2n1CCN(C(=O)c1ccc(C)c(S(N)(=O)=O)c1)C2 | 36.8% |
| Cc1cc(C)n(CCN2CCC(N(C)Cc3noc(C4CC4)n3)C2)n1 (configuration not stated) | 68.5% |
| COC(=O)CN1CCCn2nc(CCC(=O)N3CCCC3)cc2C1 | 32.4% |
| CC(=O)c1cc(CN2C[C@@H](NS(=O)(=O)N(C)C)[C@H](C(C)C)C2)cs1 | 52.2% |
| O=C1CCC2(CCC(NCc3ccc4c(c3)OCO4)CC2)N1 (configuration not stated) | 30.9% |
| CN1CCN(C(=O)c2cn(-c3ccc(C(F)(F)F)cn3)nn2)CC1 | 59.1% |
| c1ccc2c(Cc3nnc([C@H]4CCN(C5CCC5)C4)o3)c[nH]c2c1 | -4.88% |
